Experimental data published in the supplement of paper PMC7530171.
Several values for one entry are separate records, joined by “and”; a condition that tells them apart may be missing. Equal values may be shown once. ± gives the standard deviation.

These compounds were tested on THP-1 (assay: THP-1 cell loss relative to DMSO control; higher = more host cell loss (toxicity); extreme values may be limits of the assay). Details: 10 µM; 4 days; infection: M. tuberculosis H37Rv.
Protocol: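 OICR kinase inhibitor library screened in duplicate at 10 uM against M. tuberculosis-infected THP-1 macrophages, 4 days at 37 C. THP-1 cell loss (cytotoxicity or loss of adherence) was quantified from Hoechst-stained nuclei counts by high-content imaging and normalised to the 1% DMSO control; 100 = complete loss of host cells.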

Compound	THP-1 cell loss
CN1C(=O)C(Cc2c[nH]c3ccccc23)NC1=S (stereo not given) [Necrostatin-1]	2.6 ± 3.7%
Cn1cc(-c2ccc3nnc(C(F)(F)c4ccc5ncccc5c4)n3n2)cn1	13.4 ± 19%
COc1cc(Nc2c(C#N)cnc3cc(OCCCN4CCN(C)CC4)c(OC)cc23)c(Cl)cc1Cl [Bosutinib]	59.6 ± 15%
CN(C)C/C=C/C(=O)Nc1cc2c(Nc3ccc(F)c(Cl)c3)ncnc2cc1O[C@H]1CCOC1	77.6 ± 2.9%
CCCS(=O)(=O)Nc1ccc(F)c(C(=O)c2c[nH]c3ncc(-c4ccc(Cl)cc4)cc23)c1F	100%
CN1CCN(CCOc2cc(OC3CCOCC3)c3c(Nc4c(Cl)ccc5c4OCO5)ncnc3c2)CC1	20.5 ± 7%
C[C@@H](Oc1cc(-n2cnc3ccc(CN4CCN(C)CC4)cc32)sc1C(N)=O)c1ccccc1C(F)(F)F	23.7 ± 4.8%
N#C/C(=C\c1ccc(O)c(O)c1)C(=O)NCc1ccccc1	0.71 ± 1%
COc1cc2ncnc(Nc3ccc(F)c(Cl)c3)c2cc1OCCCN1CCOCC1 [Gefitinib]	12.5 ± 5.5%
COc1ccc(C(=O)Nc2sc3c(c2C(N)=O)CCCC3)cc1OC	100%
CCN(CC)CCNC(=O)c1ccc2nc(-c3ccccc3)c(-c3ccc(CN4CCC(n5c(=O)[nH]c6ccccc65)CC4)cc3)nc2c1 [Merck-22-6]	100%
COc1cc(OC2CCN(C)CC2)ccc1Nc1ncc2c(n1)n(C1CCCC1)c(=O)n2C	87.6 ± 18%
Cc1ccc(NC2=CC(=O)c3sc(C)nc3C2=O)cc1 [Ryuvidine]	100%
Nc1ncnc2n[nH]c(Nc3ccc(F)cc3)c12	24% and 11%
Cc1cc(Nc2cc(CN3CCOCC3)c3nc(C)c(Cc4ccc(Cl)cc4F)n3n2)n[nH]1	100%
